In PubChem BioAssay AID1259343 (VanderVen Lab, College of Veterinary Medicine, Cornell …, 2017):
Hit rate of the full screen: of about 6,200 compounds, about 2,900 (47%) were called active. So high a share suggests a set chosen from earlier hits. The list shows a part of the results. Values without a mark were called inactive. No stated cut-off is given here; in the data, active means inhibition above about 50%; inactive means the rest.

test: Mycobacterium tuberculosis growth inhibition, primary screen (AID 1259343); details: inhibition: at 10 µM, stronger effect = higher value; outcome: 10 uM

SMILES | inhibition
c1ccc2c(CCNc3ccc(Nc4ccncc4)cc3)c[nH]c2c1 | 72.8% (active)
CC(NC(=O)c1ccc(C(F)(F)F)cc1)c1ccco1 (configuration not stated) | 62.5% (active)
Cc1ccccc1OCC(=O)Nc1ccc2c(c1)CCC(=O)N2CCC(C)C | 9.17%
O=[N+]([O-])c1ccc(C2CN=C(Nc3ccccc3)O2)cc1 (configuration not stated) | 74% (active)
S=C(Nc1ccc(-n2cnnn2)cc1)NC1CC2CCC1C2 (configuration not stated) | 103% (active)
CSc1cccc(NC(=O)Cc2csc(N3CCCC3=O)n2)c1 | 70.3% (active)
c1ccc2c(c1)C(=NC1CCCCC1)NC2=NC1CCCCC1 | 62.3% (active)
CCCc1cc(=O)oc2cc(O)ccc12 | 55.5% (active)
O=C(Nc1ccc2ccccc2n1)C1CC2CCC1C2 (configuration not stated) | 45.8%
Cc1nn(C)c(C)c1C(=O)NNc1cccc(Cl)c1 | -9.93%
CCCc1cc(=O)[nH]c(-n2nc(C)cc2NC(=O)C2CC2)n1 | 101% (active)
Fc1cccc(-c2nc3c(NCc4ccccc4)nccc3[nH]2)c1 | 58.3% (active)
COCCCCC(=O)Nc1cc(C(F)(F)F)[nH]n1 | 78% (active)
Cc1cc(NC(=O)c2ccccc2)n(-c2nc3c(c(=O)[nH]2)CCC3)n1 | -26.4%
OCC#CCSc1nnc(-c2cccc(Br)c2)o1 | -10.9%
CC(C)Nc1ncccc1C(=O)NCCc1cccc(Cl)c1 | 15.2%
Clc1ccc(Cn2nnc3c(SCc4cccnc4)ncnc32)cc1 | 43.6%
O=C(COc1cccc2cccnc12)NCC1CCCCC1 | 89.7% (active)
Nc1cc(S(=O)(=O)Nc2ccc(Cl)cc2)ccc1Cl | 89.1% (active)
N#CCc1cccc(C(=O)Nc2cc(F)cc(N3CCCC3)c2)c1 | 84.4% (active)
O=C(O)c1ccc2c(c1)C1C=CCC1C(c1ccc(Br)cc1)N2 (configuration not stated) | 66.8% (active)
COC(=O)C1=C(NC(=O)c2cccs2)CCS1 | -17.8%

SMILES | inhibition
NC(=S)NN=Cc1ccc(-c2nc3ccccc3s2)o1 | 67.3% (active)
Cc1c(CN2CCCC(CNC(=O)c3cccs3)C2)[nH]c2ccc(Cl)cc12 (configuration not stated) | 78.8% (active)
c1cncc(-c2nc(N3CCCC4CCCCC43)c3ccccc3n2)c1 (configuration not stated) | -13.1%
COc1ccc(CC2CCN(S(=O)(=O)c3ccc(Cl)cc3)CC2)cc1 | 56.9% (active)
Cc1ccn2c(=O)nc(SCc3ccc(Br)cc3)nc2c1 | 1.95%
CC1(C)C2CC=C(C=NNC(=O)NC3CCCCC3)C1C2 (configuration not stated) | -4.24%
Nn1ccc2nc3ccn(CCC4=CCCCC4)c(=O)c3cc2c1=O | 85.4% (active)
Cc1ccc(C(=O)Nc2ccc(CN3CCN(C)CC3)c(C(F)(F)F)c2)cc1C#Cc1cnc2cccnn12 | 62.5% (active)
Oc1ccc(-c2csc(Cc3ccccc3)n2)cc1O | 30.3%
CC(NC(=O)C1Cc2cc(Cl)ccc2O1)c1ccc(F)c(F)c1 (configuration not stated) | 59.3% (active)
Fc1ccc(Cl)cc1Oc1ccc2c(C3CC3)noc2n1 | 61.4% (active)
Cc1ccc(Cn2c(C)c(C(=O)Nc3ccc(C)cc3)sc2=O)cc1 | -16.4%
FC(F)(F)c1cnc(NCc2ccc3c(c2)OCCO3)c(Cl)c1 | 25.7%
Oc1cccc2ccc(C=Cc3cccc(Br)c3)nc12 | 90.5% (active)
N#CC(C(=O)CC1CCCC1)c1nc(N)nc(Nc2ccccc2)n1 (configuration not stated) | 1.29%
CC(C)c1cc(C(=O)N2CCCC(C(=O)c3ccc4ccccc4c3)C2)on1 (configuration not stated) | 15.6%
CCN(CC(C)C#N)C(=O)Nc1ccc(-c2csnn2)cc1 (configuration not stated) | 80.5% (active)
Fc1ccc(Oc2ccc3c(C4CC4)noc3n2)cc1 | 6.82%
CCNC(=S)NN=Cc1ccco1 | 1.13%
COc1ccc(NC(=O)CNc2cc3c(cc2Cl)OCCCO3)cc1Cl | 92.9% (active)
COCC(Nc1ncc(Br)cn1)c1ccc(C)o1 (configuration not stated) | 38.8%
Cc1cc(N2CCCCC2)nc(Nc2ccc(NS(=O)(=O)c3ccc4nc(C)sc4c3)cc2)n1 | 25.5%

SMILES | inhibition
O=C(c1ccc(-c2ccccc2)cc1)C1CCCN(C(=O)CSc2ncccn2)C1 (configuration not stated) | 9.54%
Cc1ccc2nc3sc(C(=O)O)cc3cc2c1 | 7.83%
CCOC(=O)c1nn(-c2ccccc2)c(=O)c2c(NC(=O)CCCCl)scc12 | 61.2% (active)
N#CC1(C(=O)Nc2nc(-c3ccc(Cl)s3)cs2)CCCC1 | 89.1% (active)
CCc1csc(NC(=O)C2=NOC(c3ccccc3)C2)n1 (configuration not stated) | 64% (active)
CCOc1ccc(OCCCCOc2ccccc2C(C)=O)cc1 | 98% (active)
COc1ccc(Oc2ccc(C(=O)N[C@H]3CCCC[C@@H]3O)cc2)cc1 | 80.8% (active)
CC(=NNS(=O)(=O)c1ccc(Br)cc1)c1ccc(Cl)s1 | 29.9%
COc1cc(NC(=O)c2ccc(CN3CC=CC3)cc2)cc(OC)c1 | 36.1%
Cc1ccc(OCc2cc(C(=O)N(C)Cc3csc(-c4ccccc4)n3)no2)cn1 | 73% (active)
CN(CC(O)c1ccccc1F)C(c1ccccc1)c1ccccc1 (configuration not stated) | -46%
O=C(NCC1COc2ccccc2O1)c1ccc2c(c1)CCC2 (configuration not stated) | 66.8% (active)
O=C(Nc1cccc(-c2ccco2)c1)C1CCN(C(=O)Cc2ccsc2)CC1 | 95.1% (active)
CN(Cc1ccsc1)Cc1cc(-c2ccccc2)no1 | 53.4% (active)
COc1ccc(NC(=O)c2ccc3c(c2)CCCC3)c(OC)c1 | 10.4%
COc1ccc(C[C@H](N)C(=O)N[C@@H]2[C@@H](CO)OC(n3cnc4c(N(C)C)ncnc43)[C@@H]2O)cc1 (some centres not stated) | 66.6% (active)
Cc1ccc(-c2ccsc2C(=O)NS(=O)(=O)N2CCCCC2)cc1 | 20.7%
COc1cccc(-c2nnn(CCOc3ccccc3F)n2)c1 | 77.6% (active)
COC(=O)CSc1ncnc2c1nnn2-c1ccc(F)cc1 | 89.9% (active)
COc1ccc(COc2ccc(Cl)cc2C(N)=O)cc1F | 27.6%
Nc1nnc(SCc2ccc(Br)cc2F)s1 | 28.8%
C=CCc1c(C)nc2c(-c3ccccc3)cnn2c1NCCN(C)C | inactive

SMILES | inhibition
O=C(Nc1ccc(-c2ccccc2)cc1)N[C@@H](Cc1ccccc1)C(=O)N1CCC(C(=O)N2CCCCC2)CC1 | 76.3% (active)
Cc1nc(SCc2ccc(C(=O)O)cc2)nc(N2CCN(C/C=C/c3ccccc3)CC2)c1C | 5.19%
Cc1nn(C)c(C)c1CCC(=O)Nc1ccc(C(C)(C)C#N)cc1 | 71% (active)
O=c1c2c(F)c(F)c(F)c(F)c2on2c3c(nc12)CCCC3 | 44.8%
O=C(COC(=O)c1ccco1)Nc1ccc2ccccc2c1 | 39.6%
CCCCc1ccc(-c2csc(NC(=O)C3(C)CCOCC3)n2)cc1 | 43.9%
CCn1c(O)c(C(C)=Nc2ccnn2C2CCCCC2)c(=O)n(CC)c1=S | 100% (active)
Cc1nc(CSc2ccc(C(=O)NNC(=O)c3ccc4c(c3)OCCO4)cc2)cs1 | 95.3% (active)
CCc1c(C)nc(-n2nc(C)cc2NC(=O)Cc2ccc([N+](=O)[O-])cc2)[nH]c1=O | 78.5% (active)
Nc1nc(CSc2nnc(C3CC3)n2C2CC2)nc(Nc2ccc(F)cc2)n1 | -0.78%
COc1cccc(OCCCCOc2ccc3ccccc3c2)c1 | 78.5% (active)
COc1ccc(-c2csc(C(C#N)C(=O)CC3C=CCC3)n2)cc1 (configuration not stated) | 79.7% (active)
Cc1cc(C)n(CC(O)COc2ccc3c(c2)CCC3)n1 (configuration not stated) | 70.7% (active)
CCCCc1nc2sc3c(NCCN4CCOCC4)ncnc3c2c2c1COC(C)(C)C2 | 71.5% (active)
CCCCNC(=S)N(C)N=Cc1ccc(C)s1 | -20.6%
CCOC(=O)N1CCN(C(=O)CCc2ccc(-c3ccc(OC)cc3)n2-c2ccc(SC)cc2)CC1 | 13.6%
Cc1oc(-c2ccc(Cl)cc2)nc1CN(C)Cc1ccc2nonc2c1 | 31.7%
CN(Cc1nc(-c2ccc3c(c2)OCO3)no1)CC1COc2ccccc2O1 (configuration not stated) | inactive
CCCCCn1c(=O)c2c(nc3n2CC(C)CN3C2CCCCC2)n(C)c1=O (configuration not stated) | 92.2% (active)
Cc1cccc(-c2ccc(CNC(=O)c3ccc(=O)n(C)n3)cc2)c1 | 55.3% (active)
O=C1OC(c2ccccc2)OC(=O)C1=Cc1ccc(OCc2ccc3c(c2)OCO3)cc1 (configuration not stated) | 84.2% (active)
COC(=O)N1CCc2onc(-c3ccc(-c4ccccc4)cc3)c2C1 | 25.7%

SMILES | inhibition
CC(C)OCCCNC(=O)Cc1cc(-c2ccc(F)cc2F)on1 | 36.4%
C1=CC(c2ccc(C=NNc3ccccn3)s2)CC1 (configuration not stated) | -47.3%
CCc1cc(=O)[nH]c(-n2nc(C)cc2NC(=O)C(C)(C)Oc2ccc(Cl)cc2)n1 | -31%
O=c1[nH]c(=S)ccn1-c1nc(-c2ccccc2)sc1-c1ccccc1 | 21.2%
COc1ccc(COc2ccc(N(C)C(N)=O)cc2)c(Cl)c1 | 15.9%
N#CC(=Cc1ccc(O)cc1)c1ccc([N+](=O)[O-])cc1 | 27.9%
Cc1cc(NC(=O)c2csc(-c3ccc(Cl)cc3)n2)n[nH]1 | 74.4% (active)
Nc1ccc(C(=O)Oc2ccccc2)c(O)c1 | 98.9% (active)
Fc1ccc(Nc2nc3cc(Cl)ccc3o2)cc1Cl | -2.2%
CCCc1cc(=O)[nH]c(-n2nc(C)cc2NC(=O)Cc2cccc3ccccc23)n1 | 100% (active)
c1ccc2sc(Sc3ncnc4sccc34)nc2c1 | 59.5% (active)
CNS(=O)(=O)c1cc(NC(=O)CNC(=O)C2CCCCC2)ccc1C | 8.53%
Cc1oc(-n2cccc2)c(C#N)c1C(=O)NC1CCC(C)CC1 (configuration not stated) | 77.2% (active)
CC1(C)OC(=O)C(=C2C3C4CC5C2C2C3CC4C52)C(=O)O1 (configuration not stated) | 35.6%
NC(=S)NN=Cc1ccc(-c2ccc(SC(F)F)cc2)o1 | 103% (active)
CCN1CCN(C(C)CNc2nc3ccccc3s2)CC1 (configuration not stated) | -41.8%
Cc1ccc(S(=O)(=O)NC(c2cccs2)C2CC2)cc1C (configuration not stated) | 37.1%
CC(NC(=O)COc1ccc(C(F)(F)F)cc1)c1cccc(F)c1 (configuration not stated) | 9.32%
Cc1cc(NC(=O)c2cccc([N+](=O)[O-])c2C)n(-c2nc(C)c(C)c(=O)[nH]2)n1 | 98.3% (active)
